Screening data: PubChem BioAssay, The Scripps Research Institute Molecular Screening Center
MITF primary = blocks human microphthalmia-associated transcription factor | 650,000 tested, 0.91% active | inhibition, % at 2.6 µM | AlphaScreen MITF homodimerization, bead proximity signal | O75030; in the data active means inhibition above about 50%;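 further: 0% = vehicle wells with protein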
GPR151 activ = activates the human receptor GPR151 | Q8TDV0 | PathHunter beta-arrestin GPR151 cells, luminescence | activation, % at 11.2 µM | 650,000 tested, 1% active; in the data active means activation above about 4.9%;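 further: 0% = median of compound wells and 100% = cells with positive control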
Target sequence (Q8TDV0 whole entry, looked up): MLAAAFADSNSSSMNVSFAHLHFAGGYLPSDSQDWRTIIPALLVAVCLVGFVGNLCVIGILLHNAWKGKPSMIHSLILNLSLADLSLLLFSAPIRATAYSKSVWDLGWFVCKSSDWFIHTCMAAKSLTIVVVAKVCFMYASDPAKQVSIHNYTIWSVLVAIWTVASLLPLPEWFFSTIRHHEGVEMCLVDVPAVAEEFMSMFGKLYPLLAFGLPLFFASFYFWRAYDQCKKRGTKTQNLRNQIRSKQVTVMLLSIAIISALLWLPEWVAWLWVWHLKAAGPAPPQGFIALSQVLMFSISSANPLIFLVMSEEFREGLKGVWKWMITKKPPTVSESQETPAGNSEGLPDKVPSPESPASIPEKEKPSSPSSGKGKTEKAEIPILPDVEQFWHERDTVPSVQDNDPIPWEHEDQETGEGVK
TEAD-YAP inh = TEAD-YAP interaction inhibition. 640,000 tested, 1.4% active. inhibition, % at 9.12 µM. HEK-TIYL cells, TEAD-Gal4/YAP UAS-luciferase luminescence. AID 1259422; in the data active means inhibition above about 32%;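 further: 0% = median of test compound wells and 100% = reference inhibitor wells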
FBW7 activator = activators of human E3 ligase FBW7; Q969H0; AlphaScreen FBW7–phospho-cyclin E peptide binding, activator screen; normalized activity (activation), % at 26.1 µM; 650,000 tested, 0.13% active; AID 1259310; in the data active means normalized activity above about 1.9%;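 further: purified mutant Fbw7 with reduced substrate affinity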
Numbers without * were called inactive. Hits are enriched below; roughly 3.5% of the tested compounds scored in any of these assays.

SMILES | MITF primary | GPR151 activ | TEAD-YAP inh | FBW7 activator
Cc1ccc(C(=O)N(C)Cc2ccccc2)c(C)c1 | -8.4 | -0.8 | 0.9 | 0.1
CC(=O)c1cccc(-c2nc(NCCc3ccc(O)cc3)c3ncn(C(C)C)c3n2)c1 | -8.1 | -1.1 | 63.3* | 0.1
O=C(CSc1nnc(-c2cccnc2)n1-c1ccccc1Cl)Nc1nccs1 | 4.8 | -0.8 | 38.6* | 0.0
COc1ccc(C2CC(=O)C3=C(C2)NC(C)=C(C(=O)OCc2ccccc2)C3c2ccc(OC)c(Br)c2)cc1 (stereo not given) | -11.8 | -0.6 | 47.8* | 0.6
Cc1nnc(C)c2c(C)n(C(C)c3ccccc3)c(C)c12 (stereo not given) | -4.8 | -0.6 | -27.3 | -0.1
COc1ccc2[nH]c3c(=O)n(CCCCCC(=O)NCCNC(C)=O)c(=S)[nH]c3c2c1 | 14.3 | 0.9 | 5.2 | 0.0
COc1ccc(N2CC(O)(c3ccccc3)[N+]3=C2SCCC3)cc1 (stereo not given) | 11.0 | 0.3 | 14.7 | 0.1
CN(C)CCNc1nc(-c2ccc(C(C)(C)C)cc2)nc2ccccc12 | 9.3 | -0.8 | 37.1* | 0.3
CCCCN1C(=O)S/C(=C/c2ccc(OC)cc2)C1=O | -11.2 | 0.2 | -41.1 | 0.0
COC(=O)c1ccc(O)c(SCN2CCCCC2)c1 | 1.1 | -0.5 | 8.8 | -0.6
Cc1ccc(Nc2ccc(NC(=O)Cc3ccccc3)cc2)nn1 | 5.0 | 0.7 | 7.9 | 0.0
COC(=O)COc1ccc(Nc2nnc(C)c3ccccc23)cc1 | 13.2 | -2.2 | -2.8 | -0.2
Nc1nonc1C(=O)N/N=C/c1ccccc1O | 62.6* | -3.0 | 2.5 | -0.3
Cc1nc2ccccc2nc1CN1CCC2(CC1)CC2C(=O)Nc1ccc2c(c1)OCO2 (stereo not given) | 13.3 | -0.7 | -2.9 | 0.0
COc1ccc(S(=O)(=O)Nc2cc3c4c(oc3cc2C)CCCC4=O)cc1 | 0.8 | 0.9 | 54.8* | 0.0
COc1ccc(-c2nccc(NCCN3CCOCC3)n2)cn1 | 3.4 | -0.9 | -35.2 | 0.5
COCCNC(=O)C(=O)N/N=C/c1ccccc1O | 53.3* | -1.3 | -2.2 | -1.7
COc1ccc(/C=C/C(=O)Nc2nc(-c3ccc(F)cc3)cs2)cc1OC | 0.9 | 1.7 | 57.2* | 0.2
COc1ccc(S(=O)(=O)N2CCN(CC(=O)c3ccc(O)c(O)c3)CC2)cc1 | 81.0* | -1.7 | -1.6 | -0.1
Cc1ccc(NC(=O)c2cc([N+](=O)[O-])ccc2O)cc1 | 25.8 | -9.7 | 75.8* | 0.1
CCN(c1ccccc1)S(=O)(=O)c1ccc2[nH]c(=O)ccc2c1 | 13.1 | -0.5 | -5.1 | 0.3
COC(=O)c1ccc2nc(-c3ccc(S(C)(=O)=O)cc3)cn2c1 | 1.5 | -2.4 | -29.6 | 0.0
CC(C)(C)CC(C)(C)c1ccc(OCCOCC[N+](C)(C)Cc2ccccc2)cc1 | 5.9 | 2.0 | 54.0* | -0.2
O=C1COc2ccc(C(=O)COC(=O)c3cc(O)c(O)c(O)c3)cc2N1 | 82.5* | 2.4 | 2.3 | 0.1
COc1cccc(Oc2c(C)oc3cc(OS(C)(=O)=O)ccc3c2=O)c1 | -4.5 | 0.7 | 44.1* | 0.0
SMILES | MITF primary | GPR151 activ | TEAD-YAP inh | FBW7 activator
O=C(NCC1CCCO1)c1ccc(CS(=O)c2ccc(Br)cc2)o1 (stereo not given) | 2.5 | 0.4 | 4.6 | -0.1
Cc1ccc(NC(=O)CSc2nnc(C)s2)c(C)c1 | -2.6 | -0.4 | -11.2 | 0.0
COc1cccc(-c2cn3cc(-c4ccc(F)cc4)nc3n2C)c1 | 0.9 | 0.6 | 70.4* | -0.1
COc1ccc(S(=O)(=O)Oc2c(C=O)cccc2OC)cc1 | -7.5 | -0.4 | 46.2* | -0.1
CCCc1ccc(Oc2cn[nH]c2-c2ccc(O)cc2O)cc1 | 2.7 | 0.3 | 65.3* | -0.2
COC(=O)c1sccc1S(=O)(=O)N1CCCC(c2ccn[nH]2)C1 (stereo not given) | -8.2 | -0.2 | -3.6 | 0.0
COCc1c(C#N)c(Sc2nnc(N)s2)nc(C)c1[N+](=O)[O-] | 55.4* | -1.7 | -8.1 | 0.0
CCOc1cc([N+](=O)[O-])cc(/C=N/NC(=O)COc2cccc(C)c2C)c1O | 66.0* | 0.2 | -3.4 | -0.1
CCS(=O)(=O)N1CCN(Cc2cc(OC)c(O)c(OC)c2)CC1 | 37.3 | 1.3 | 9.1 | 0.0
COc1cc([N+](=O)[O-])cc(/C=N/NC(=O)c2ccccc2Br)c1O | 73.5* | -0.9 | 5.1 | 0.5
CC1CCc2sc(NC(=O)c3cc(Cl)ccc3[N+](=O)[O-])c(C#N)c2C1 (stereo not given) | 8.9 | -1.3 | 51.0* | 0.1
CCn1cc(/C=C2/C(=O)N(CCOC)C(=O)N(c3ccccc3)C2=O)c2ccccc21 | 23.6 | 0.0 | 7.4 | 0.2
O=C1NC2=C(C(=O)CCC2)C(c2cccc(OCc3ccccc3)c2)N1 (stereo not given) | 3.0 | 0.4 | -5.9 | 0.2
COc1cc2c(cc1OC)CN(CC(O)COC1CCCC1)CC2 (stereo not given) | 10.1 | -1.4 | 6.9 | 0.0
CC(C)(C)NC(=O)COc1coc(CN2CCN(c3cccc(Cl)c3)CC2)cc1=O | 0.1 | -1.1 | 1.3 | -0.2
CS(=O)(=O)N1CCN(Cc2ccc(Cl)cc2)CC1 | -3.5 | 0.1 | 40.9* | 0.0
O=C(Nc1c(O)c2ccccc2oc1=O)c1ccco1 | 6.5 | 0.2 | -12.2 | 0.1
CCOc1ccccc1/C=C1\NC(=S)NC1=O | 3.5 | -1.3 | -9.6 | 0.1
CCOC(=O)C1CN(c2ccc([N+](=O)[O-])cc2[N+](=O)[O-])C1 | -10.3 | 0.6 | 55.3* | -0.2
Cc1sc(NC(=O)c2cccnc2)nc1-c1ccc2c(c1)CCN2C(=O)CC(C)(C)C | 26.3 | -1.4 | -0.2 | 0.1
O=C(CSc1nnc(-c2cccc([N+](=O)[O-])c2)n1-c1ccccc1)Nc1nccs1 | -8.0 | 0.2 | 44.4* | -0.1
O=C(Cc1ccc2c(c1)CCCC2)Nc1nccs1 | 10.5 | -0.8 | -8.4 | -0.1
CCCSc1ncc(Cl)c(C(=O)Nc2ccc(S(N)(=O)=O)cc2)n1 | 4.6 | -0.8 | 11.8 | -0.1
CCc1c(C)sc(NC(=O)C2C3C=CC(C3)C2C(=O)O)c1C(=O)OC (stereo not given) | 12.0 | -1.7 | 31.9* | 0.0
O=C(NCC1CCCN(Cc2cccn2-c2ccccn2)C1)c1n[nH]c2ccccc12 (stereo not given) | 17.3 | 1.0 | 69.9* | 0.1
SMILES | MITF primary | GPR151 activ | TEAD-YAP inh | FBW7 activator
CCc1ccccc1-n1c(SCC(=O)Nc2nccs2)nnc1-c1cccnc1 | 5.6 | 0.4 | 56.6* | -0.1
C(=C\C1Nc2ccccc2-c2nnc(SCc3ccccc3)nc2O1)/c1ccco1 (stereo not given) | 6.1 | 1.0 | 1.7 | 0.1
CCc1ccc2c(c1)/C(=c1/sc3n(c1=O)CN(c1cccc(C(=O)O)c1)CN=3)C(=O)N2 | 2.8 | -0.7 | -0.8 | 3.9*
O=C(CCC(=O)Nc1ccc(Cl)cc1)Nc1ccc(Cl)cc1 | -8.8 | -0.7 | 1.1 | -0.3
Cc1nc(C)n(-c2ccc(Nc3ncc(F)c(-c4cc(F)cc(N5CCN(C)CC5)c4)n3)cc2)n1 | -2.6 | -1.5 | 63.6* | -0.2
CC(C)C(=O)NC(C)c1nnc2n1CCN(Cc1cc3c(cc1Cl)OCO3)CC2 (stereo not given) | 5.5 | -0.6 | 0.3 | 0.0
Cc1cc(O)c(C=O)c2c1C(=O)Oc1c(COC(=O)/C=C/C(=O)O)c(O)c(C(=O)O)c(C)c1O2 | 75.8* | 0.2 | 5.2 | -0.2
COc1ccc(NC(=O)c2scc3c2CCCC3)cc1 | -10.2 | -6.0 | 40.3* | -0.1
Nc1ccc(Oc2ccc3c(c2)C(=O)N(c2cccc(N)c2)C3=O)cc1 | 10.1 | 0.5 | -27.1 | 3.4*
C=CCOc1c(Cl)cc(C2NC(=O)NC(C)=C2C(C)=O)cc1Cl (stereo not given) | -9.7 | 0.2 | -5.1 | -0.4
